From PubChem BioAssay
Most compounds without a hit are left out; they make up all but 3.8% or so of the library.
TrxR1 substrate: rat thioredoxin reductase 1 substrate activity; 0.01% of 390,000 active; purified TrxR1 substrate turnover, NADPH consumption readout; Potency, µM (doses to about 114 µM), for the others: top-dose activity change, negative = substrate turnover; O89049; note: nearly all actives have a fitted effect of over 50% in size
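Rat TrxR1, dispensed at 90 nM, was prereduced with 400 uM NADPH (final) for 5 min at ~22 deg C, then incubated with compound 15 min before 400 uM selenite. A first-read NADPH fluorescence drop versus no-compound background flagged substrates.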
GCN5L2 inh: blocks human GCN5L2 histone acetyltransferase; Potency, µM (highest dose often 58.9 µM), for the others: top-dose activity change, negative = inhibition, actives largely listed as inhibitors; Q92830; GCN5L2 HAT assay, ThioGlo1 CoA-SH fluorescence; 0.21% of 390,000 active
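Free CoA generated was detected with ThioGlo1 (50uM) fluorescence at Ex340nm/Em540nm, read immediately and after 20 min at room temperature. Enzyme, 20 nM in HEPES pH 7.5 buffer, saw compounds 15 min before adding 75uM H3(1-25) peptide and 70uM acetyl-CoA.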
TrxR1 inh: blocks rat thioredoxin reductase 1; O89049; recombinant rTrxR1, NADPH fluorescence consumption, selenite substrate; Potency, µM (top dose mostly 114 µM), for inactives: at the top dose activity change, negative = inhibition, hits mostly inhibitors; 1% of 390,000 active; AID 588453; note: nearly all actives have a fitted effect of over 65% in size
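Rat TrxR1 (90 nM in the dispensed reagent) was pre-reduced with 400 uM NADPH for 5 min at room temperature, then incubated with compound for 15 min. After 400 uM selenite was added, NADPH fluorescence (Ex 340/Em 450 nm) was followed for 8 min.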
GLS inh: glutaminase GLS (human) inhibition; O94925; GLS enzymatic activity, qHTS titration; 0.21% of 410,000 active; AID 624170; Potency, µM (doses to about 45.5 µM), for inactives: at the top dose activity change, negative = inhibition, actives largely listed as inhibitors
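hKGA in 45 mM KH2PO4 (pH 8.2), 0.02% Tween-20 with compound, then 1mM L-Glutamine (stock as added) plus glutamate oxidase/HRP/Amplex red coupling mix. Fluorescence read initially and after 30 min at RT; signal change reflects glutamate formation.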
VDR inh: vitamin D3 receptor (human) inhibition; VDR-SRC2-3 peptide fluorescence polarization, 2 h; 0.93% of 400,000 active; AID 504847; Potency, µM, without a hit: max response, negative = inhibition, most hits filed as inhibitors; P11473
Target sequence (P11473 whole entry, looked up): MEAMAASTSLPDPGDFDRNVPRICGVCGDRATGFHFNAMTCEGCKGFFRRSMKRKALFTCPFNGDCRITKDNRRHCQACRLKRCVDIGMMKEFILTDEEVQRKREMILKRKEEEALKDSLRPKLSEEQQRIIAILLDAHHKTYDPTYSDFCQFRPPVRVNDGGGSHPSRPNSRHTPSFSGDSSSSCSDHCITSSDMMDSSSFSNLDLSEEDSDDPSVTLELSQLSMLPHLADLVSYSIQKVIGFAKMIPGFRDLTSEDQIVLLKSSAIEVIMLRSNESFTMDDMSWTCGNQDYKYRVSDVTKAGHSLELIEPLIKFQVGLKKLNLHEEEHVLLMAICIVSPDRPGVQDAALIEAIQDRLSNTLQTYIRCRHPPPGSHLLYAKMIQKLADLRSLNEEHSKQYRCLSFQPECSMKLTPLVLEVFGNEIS
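Signal is fluorescence polarization, reporting how far test compounds block the interaction of VDR with the SRC2-3 coregulator peptide after a 2 h room-temperature incubation.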
Sfp inh: blocks B. subtilis Sfp PPTase activity | Q9F4F7 | Biochemical Sfp PPTase activity, qHTS | Potency, µM, for inactives: largest response in the series, negative = inhibition, actives largely listed as inhibitors | 3.5% of 310,000 active | AID 1490;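 note: the enzyme is Sfp with the accession as filed and its product quenches rhodamine fluorescence; 0% = enzyme reaction without inhibitor and -100% = no enzyme wells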
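Reaction rates are the 30-min fluorescence difference (ex 525, em 598 nm) in wells containing 15 nM Sfp, 5 uM rhodamine-CoA and 12.5 uM BHQ-2-YbbR at pH 7.6 with 10 mM MgCl2.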
* marks the source's active call; other numbers are inactive results; ! = repeats disagree; [ ] = dose if it differs, or a comment. Calls come from the whole dose curve; as a rule, active = well fitted curve in the direction sought with a large enough effect; inconclusive = small, poorly fitted or top-dose-only effect, or another doubt; inactive = no such curve, though single readings can be large; an effect the other way counts as inactive or inconclusive. Unless noted, % is set by controls: 0 for no effect and ±100 for the full control effect; potency is the fitted concentration of half-maximal effect.

How did O=C(N/N=C1/CN2CCC1CC2)c1cccc(O)c1 do in these assays?
TrxR1 substrate: -13%; GCN5L2 inh: 4%; TrxR1 inh: -25%; GLS inh: 18%; VDR inh: -1%; Sfp inh: -16%

How did CN1C(=O)C(=Cc2cccnc2)C(=O)N(C)C1=O do in these assays?
TrxR1 substrate: 7%; GCN5L2 inh: -10%; TrxR1 inh: 22µM*; GLS inh: 0%; VDR inh: inconclusive; Sfp inh: 40µM*

How did CCOc1cc(/C=C2\C(=O)NC(=O)N(C)C2=O)cc([N+](=O)[O-])c1O do in these assays?
TrxR1 substrate: -7%; GCN5L2 inh: -26%; TrxR1 inh: inconclusive; GLS inh: -26%; VDR inh: -27%; Sfp inh: 28µM*

Results for COc1ccccc1CCNCc1cccc(C(F)(F)F)c1 ?
TrxR1 substrate: -4%; GCN5L2 inh: -3%; TrxR1 inh: 8%; GLS inh: -1%; VDR inh: -8%; Sfp inh: 13%

What do the screens show for `CCOc1cccc(N2C(=O)/C(=C/c3ccco3)C(=O)NC2=S)c1`?
TrxR1 substrate: 1%; GCN5L2 inh: inconclusive; TrxR1 inh: inconclusive; GLS inh: inconclusive; VDR inh: inconclusive; Sfp inh: 35µM*

What do the screens show for `COc1cc(CN2CCCC(C(=O)c3sccc3C)C2)cc(Cl)c1O` (configuration not stated)?
TrxR1 substrate: 3%[57.1 µM]; GCN5L2 inh: -23%; TrxR1 inh: 16%[57.1 µM]; GLS inh: inconclusive; VDR inh: -2%; Sfp inh: -9%

What do the screens show for `COc1ccc(CN2C(=O)NC(=O)/C(=C/c3ccc([N+](=O)[O-])s3)C2=O)cc1`?
TrxR1 substrate: -5%; GCN5L2 inh: inconclusive; TrxR1 inh: 40µM*; GLS inh: -22%; VDR inh: 22µM*; Sfp inh: 20µM*

How did CC1(C)S[C@H]2[C@@H](N)C(=O)N2[C@H]1C(=O)O do in these assays?
GCN5L2 inh: 4%; VDR inh: 0%; Sfp inh: 56µM*

How did O=[N+]([O-])c1ccc(N2CCNCC2)cc1N1CCCCCC1 do in these assays?
TrxR1 substrate: 2%; GCN5L2 inh: -14%; TrxR1 inh: 6%; GLS inh: 5%; VDR inh: 0%; Sfp inh: -6%

How did CNCCc1ccc(O)c(O)c1 do in these assays?
TrxR1 substrate: 12%[57.1 µM]; GCN5L2 inh: 0%; TrxR1 inh: inconclusive; GLS inh: 12%; VDR inh: inconclusive; Sfp inh: 56µM*

How did Cc1ccnc(NC(=O)CCCc2ccc(N(CCCl)CCCl)cc2)n1 do in these assays?
TrxR1 substrate: 11%[57.1 µM]; TrxR1 inh: inconclusive; GLS inh: 5%; VDR inh: 11%

Results for O=C1NC(=O)N(Cc2ccc(F)cc2)C(=O)/C1=C\c1ccc([N+](=O)[O-])s1 ?
TrxR1 substrate: -11%; GCN5L2 inh: inconclusive; TrxR1 inh: 40µM*; GLS inh: 10%; VDR inh: inconclusive; Sfp inh: 40µM*

What do the screens show for `N[C@@H](CCP(=O)(O)O)C(=O)O`?
Sfp inh: -16%

What do the screens show for `CC1(C)S[C@@H]2[C@H](N)C(=O)N2C1C(=O)O` (some centres not stated)?
GCN5L2 inh: 2%[21.4 µM]; GLS inh: 8%[20 µM]; VDR inh: 4%; Sfp inh: 14µM*

How did COc1cccc2c1C(=O)c1c(O)c3c(c(O)c1C2=O)C[C@@](O)(C(=O)CO)C[C@@H]3O[C@H]1C[C@H](N)[C@H](OC2CCCCO2)[C@H](C)O1 (some centres not stated) do in these assays?
TrxR1 substrate: -17%; GCN5L2 inh: inconclusive; TrxR1 inh: inconclusive; GLS inh: 16µM*; VDR inh: -7%; Sfp inh: -14%

How did O=C(c1csc2c1CCCCC2)N1CCC2(CC1)OCCO2 do in these assays?
TrxR1 substrate: 4%[57.1 µM]; GCN5L2 inh: 3%; TrxR1 inh: 2%[57.1 µM]; GLS inh: 3%; VDR inh: 4%; Sfp inh: 12%

What do the screens show for `Cc1cccc(N2C(=O)/C(=C/N3CCN(C(=O)c4ccco4)CC3)C(=O)NC2=S)c1`?
TrxR1 substrate: -9%; GCN5L2 inh: -2%; TrxR1 inh: -27%; GLS inh: 1%; VDR inh: 16%; Sfp inh: inconclusive

What do the screens show for `CCCC/C(=N/O)c1c(C)[nH]c2ccccc12`?
TrxR1 substrate: 10%; GCN5L2 inh: -1%; TrxR1 inh: 24%; GLS inh: 6%; VDR inh: -6%; Sfp inh: 22%

What do the screens show for `CN1CC2=CC(O)CC3Oc4c(O)ccc(c4[C@]23C)C1` (some centres not stated)?
TrxR1 substrate: 7%; TrxR1 inh: 9%; GLS inh: 9%; VDR inh: -9%

What do the screens show for `C[C@]12C[C@@H](O)[C@H](O)CC1=CCC1C2CC[C@@]2(C)C1CC[C@@H]2O` (some centres not stated)?
TrxR1 substrate: 1%; GCN5L2 inh: -7%; TrxR1 inh: 12%; GLS inh: -18%; VDR inh: 8%

What do the screens show for `CC1=NCCc2c1[nH]c1cc(O)ccc21`?
TrxR1 substrate: 222%; GCN5L2 inh: inconclusive; TrxR1 inh: 22%; GLS inh: 110%; VDR inh: 13%; Sfp inh: 79µM*!

What do the screens show for `COc1ccc(C(=O)C2CCCN(Cc3ccccn3)C2)c(OC)c1` (configuration not stated)?
TrxR1 substrate: -2%; GCN5L2 inh: 0%; TrxR1 inh: 4%; GLS inh: -4%; VDR inh: -16%; Sfp inh: -3%

Results for COC(=O)[C@]1(C)CC[C@@]2(C)CC[C@@]3(C)C4=CCc5c(cc(O)c(O)c5C)[C@]4(C)CC[C@@]3(C)C2C1 (some centres not stated) ?
GCN5L2 inh: -14%; VDR inh: 28µM*; Sfp inh: -24%

What do the screens show for `O=C1NC(=S)N(c2ccccc2)C(=O)/C1=C/c1ccco1`?
TrxR1 substrate: -6%; GCN5L2 inh: inconclusive; TrxR1 inh: 20µM*; GLS inh: inconclusive; VDR inh: inconclusive; Sfp inh: 22µM*

How did Cc1ccc(NC(=O)COC(=O)CCc2c[nH]c3ccccc23)cc1[N+](=O)[O-] do in these assays?
TrxR1 substrate: -1%; GCN5L2 inh: -15%; TrxR1 inh: 13%; GLS inh: -4%; VDR inh: 9%; Sfp inh: inconclusive

What do the screens show for `NC(CCP(=O)(O)O)C(=O)O` (configuration not stated)?
TrxR1 substrate: 11%[57.1 µM]; GCN5L2 inh: -3%; TrxR1 inh: 16%[57.1 µM]; VDR inh: 0%; Sfp inh: 50µM*

Results for CC(C)OS(C)(=O)=O ?
TrxR1 substrate: 9%; GCN5L2 inh: -3%; TrxR1 inh: 28%; GLS inh: 0%; VDR inh: 11%

How did O=c1c2cc(N3CCOCC3)ccc2[nH]c(=S)n1Cc1ccc(Cl)cc1 do in these assays?
TrxR1 substrate: 9%; GCN5L2 inh: -20%; TrxR1 inh: 8%; GLS inh: -13%; VDR inh: 0%; Sfp inh: 16µM*
